Vc quorum ag: inducers of Vibrio cholerae quorum light production without autoinducers, primary screen, BH1578 luxS cqsA deficient, single point; hit rate 0.16% among 350,000; activation, % at 18.7 µM; V. cholerae BH1578 lux reporter, luminescence, 6 h; in the data active = activation mostly above about 9.7%, no sharp cut-off
GDH-TPI counter-1: GDH-TPI coupling enzyme inhibitors, primary screen, artefact control for M. tuberculosis FBA inhibitor project, biochemical, absorbance, full deck | GDH-TPI coupled enzyme counterscreen, NADH absorbance | inhibition, % at 4.8 µM | hit rate 1.2% among 360,000; in the data active = inhibition above about 30%
CCHF vOTU inh: CCHFV vOTU protease inhibitors, primary screen, biochemical, Pep-AMC substrate, fluorescence. inhibition, % at 11.5 µM. hit rate 0.55% among 370,000. Crimean-Congo hemorrhagic fever virus L polyprotein viral ovarian tumor (vOTU) protease …; in the data active = inhibition above about 30%
FBA Mtb inh: Mtb FBA enzyme inhibitors, primary screen, biochemical, fluorescence, strain H37Rv | Fructose-bisphosphate aldolase (Mycobacterium tuberculosis (strain ATCC 25618 / H37Rv)), … | purified M. tuberculosis FBA, fluorescence read-out | inhibition, % at 1 µM | hit rate 2.3% among 360,000 | AID 588726, 2011
Target sequence (P9WQA3 whole entry, looked up): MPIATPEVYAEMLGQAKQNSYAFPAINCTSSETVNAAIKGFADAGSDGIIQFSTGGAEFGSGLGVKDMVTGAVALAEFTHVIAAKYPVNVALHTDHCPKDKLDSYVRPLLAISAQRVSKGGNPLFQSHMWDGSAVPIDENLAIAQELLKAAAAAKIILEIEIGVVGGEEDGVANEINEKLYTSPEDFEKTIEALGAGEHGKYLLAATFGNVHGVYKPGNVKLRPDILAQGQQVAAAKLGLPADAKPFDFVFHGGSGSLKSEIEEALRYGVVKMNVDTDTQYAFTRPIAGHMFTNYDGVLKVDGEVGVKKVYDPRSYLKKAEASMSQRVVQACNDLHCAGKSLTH
Mtb FBA confirm: M. tuberculosis aldolase blockers, biochemical, fluorescence, strain H37Rv, confirmation | shares compounds with FBA Mtb inh | purified M. tuberculosis FBA, fluorescence read-out | inhibition, % at 1 µM | hit rate 78% among 5,600
GDH-TPI counter-2: GDH-TPI coupling enzyme inhibitors, artefact control for M. tuberculosis FBA inhibitor project, biochemical, fluorescence, high throughput; shares compounds with FBA Mtb inh; GDH-TPI coupled enzyme counterscreen; inhibition, % at 1 µM; hit rate 81% among 5,600; AID 652141, 2013; in the data active = inhibition above about 10%
Large screens that a line does not name were inactive (follow-up assays come after a bar, where shown). The list is not random: actives were taken first. Their share in the collection is about 3.9%. Rule as the data show it, unless noted: active = inhibition above about 27%; inactive = the rest.

CCn1c(=O)c2cc(C(=O)NCC(OC)OC)sc2c2ccccc21	FBA Mtb inh 61 | Mtb FBA confirm active | GDH-TPI counter-2 179
CC1=CC2=NC(=O)CC(C)(C(=O)N(CC(=O)NC(C)(C)C)C3CCCC3)N2C=C1 (stereo not drawn)	none
Cc1nn(-c2ccccc2)c(C)c1NS(=O)(=O)c1ccccc1	none
O=S(=O)(Nc1ccc(-c2ccc3nncn3n2)cc1)c1ccccc1Cl	none
N#Cc1nc(-c2ccccc2)oc1NCCN1CCCCC1	FBA Mtb inh 80.7 | Mtb FBA confirm 66.7 | GDH-TPI counter-2 67.5
Cc1cc(C)nc(SCc2nc3nc(C)cc(C)n3c2Br)n1	FBA Mtb inh 30 | Mtb FBA confirm 36 | GDH-TPI counter-2 22
O=c1c2c(-c3ccccc3)csc2nc2c3ccccc3c(NCCN3CCOCC3)nn12	FBA Mtb inh 28.7 | Mtb FBA confirm 93.9 | GDH-TPI counter-2 66.2
Cc1ccc(NC(=O)CCCCCN2C(=O)[C@@H]3Cc4ccccc4CN3C2=O)cc1	FBA Mtb inh 53 | Mtb FBA confirm inactive | GDH-TPI counter-2 inactive
COc1cccc(Nc2ccc(C(=O)O)cc2N)c1	FBA Mtb inh 62 | Mtb FBA confirm 49 | GDH-TPI counter-2 49
Cc1cnc(C(=O)OCC(=O)Nc2cc(-c3ccccc3)nn2-c2ccccc2)cn1	none
Cc1cc(NC(=O)CSc2nc(-c3ccco3)cc(C(F)(F)F)n2)no1	none
CCN(CC)CCCNc1oc(-c2ccccc2[N+](=O)[O-])nc1C#N	none
O=C(NNC(=O)c1ccc2ccccc2c1)c1cccc(Br)c1	none
Cc1cc(=O)oc2cc(OCC(=O)Nc3nccs3)ccc12	none
Cc1cccc2cc(C#N)c(NCCCn3ccnc3)nc12	FBA Mtb inh 39 | Mtb FBA confirm 152 | GDH-TPI counter-2 139
Cc1cccc(OC(=O)Nc2ccc(C(=O)O)c(O)c2)c1	FBA Mtb inh 29 | Mtb FBA confirm active | GDH-TPI counter-2 180
CC(C)NC(=O)C1(C)Cc2c(-c3ccc(N(C)C)cc3)ccnc2O1 (stereo not drawn)	FBA Mtb inh 38 | Mtb FBA confirm active | GDH-TPI counter-2 active
COc1ccc(OCc2cc(C(=O)N(C)Cc3cc(C)no3)no2)c(Cl)c1	none
O=C(C[C@H]1C[C@H](C(=O)N2CCOCC2)[C@@]2(CCC3CCCC3)c3[nH]c4cc(-c5ccco5)ccc4c3CCN2C1=O)NCCCn1ccnc1	none
CCOC(=O)CSc1nnc(CSc2nc3sc4c(c3c(=O)[nH]2)CCCC4)n1-c1ccccc1	none
Cc1ccc(-c2cc(C(=O)NCCCN3CCCC3)c3ccccc3n2)cc1C	FBA Mtb inh 35.1 | Mtb FBA confirm 94.9 | GDH-TPI counter-2 56.6
Cc1cccc2c(N)c3c(nc12)N(C)CC3	FBA Mtb inh 30.6 | Mtb FBA confirm 77.2 | GDH-TPI counter-2 45.0
Cc1ccc(CNc2ncnc3ccc(-c4ccc(CO)o4)cc23)o1	FBA Mtb inh 81.4 | Mtb FBA confirm inactive | GDH-TPI counter-2 inactive
COc1ccc(-c2cn3cccnc3n2)cc1NC(=O)C1CCCC1	none
CCOC(=O)c1ccc(NC(=O)NCc2ccc(OC)cc2)cc1	none
CN(C)CCCNc1nc(-c2ccccc2)c2c(c1C#N)CC(C)(C)OC2	FBA Mtb inh 44.9 | Mtb FBA confirm 107.4 | GDH-TPI counter-2 84.5
N#Cc1ccccc1NC(=O)CNc1ccc(Cl)c(C(F)(F)F)c1	none
CC(=O)Nc1ccc2nc(NC(=O)COc3ccccc3C)sc2c1	none
O=C(NNc1c2ccccc2nc2ccccc12)c1ccc(Cl)cc1	none
CCOc1ccccc1CNC(=O)c1nn(C)c2c1CS(=O)(=O)c1ccccc1-2	none
CCN(Cc1ccncc1)C(=S)Nc1ccccc1	none
COc1ccc(CCNC(=O)CC2Oc3ccc(Cl)cc3NC2=O)cc1OC (stereo not drawn)	none
COc1ccc(C(=O)N/N=C/c2ccc3cccc(OCc4ccccc4)c3n2)cc1	FBA Mtb inh 63 | Mtb FBA confirm inactive | GDH-TPI counter-2 15
CCN1CCCC1Cn1cnc2c([nH]c3ccc(C)cc32)c1=O (stereo not drawn)	FBA Mtb inh 37.2 | Mtb FBA confirm 59.5 | GDH-TPI counter-2 37.3
S=C1Nc2ccccc2CS1	none
CCOc1cc(C2C3=C(CCCC3=O)N(CCC(=O)O)C3=C2C(=O)CCC3)ccc1OS(=O)(=O)c1ccc(C)cc1	FBA Mtb inh 79 | Mtb FBA confirm 83 | GDH-TPI counter-2 72
Cc1ccc(C(=O)NCC2CCCO2)cc1[N+](=O)[O-] (stereo not drawn)	none
CN(Cc1ccc(C(C)(C)C)cc1)C(=O)C1CCN(C(=O)Nc2ccccc2)CC1	none
c1ccc2c(NCCc3c[nH]c4ccccc34)c3ccccc3nc2c1	FBA Mtb inh 39 | Mtb FBA confirm 116 | GDH-TPI counter-2 95
O=c1cc(-c2ccccc2)cc(-c2ccccc2)n1CCCO	none
O=C(O)CNc1ccccc1C(=O)O	FBA Mtb inh 58 | Mtb FBA confirm inactive | GDH-TPI counter-2 inactive
O=C(CN1CCc2cc3c(cc2C1)OCCCO3)Nc1cccc([N+](=O)[O-])c1	none
COc1ccc(-c2cc(=O)oc3cc(OCC(=O)N(C)C)ccc23)cc1	none
N#Cc1ccccc1COC(=O)c1cccnc1N	FBA Mtb inh 46 | Mtb FBA confirm 153 | GDH-TPI counter-2 96
COc1ccccc1OCc1nc(C#N)c(NCCCn2ccnc2)o1	none
CC1(C(=O)NCc2cccc(Cl)c2)Cc2c(-c3ccc4c(c3)OCO4)ccnc2O1 (stereo not drawn)	FBA Mtb inh 30 | Mtb FBA confirm inactive | GDH-TPI counter-2 21
CCCc1nc2oc3c(NCCOCCO)ncnc3c2c2c1COC(C)(C)C2	FBA Mtb inh 82 | Mtb FBA confirm 96 | GDH-TPI counter-2 60

Source: PubChem BioAssay (several laboratories)
